In PubChem BioAssay (Tox21):
Inconclusive results are not listed. The source made the active and inactive calls. The call rests on the fitted dose curve; in most records, active means well fitted inhibition curve with a large enough effect in the signal ratio in the repeat runs (not every such curve was filed as active); inconclusive means weak or mixed curves; inactive means flat fitted curve, though single readings scatter; the % refers to the signal ratio.

Biological target: Progesterone receptor (Homo sapiens) (UniProt P06401)
Experiment: qHTS assay to identify small molecule antagonists of the progesterone receptor (PR) signaling pathway (AID 1346795)
Conditions: PR-UAS-bla HEK293T, beta-lactamase FRET ratio, 16 h; series mostly up to 92.4 µM; activity change, negative = inhibition: at the top concentration
Description: National Center for Advancing Translational Sciences [NCATS]
NIH Chemical Genomics Center [NCGC]
U.S. Environmental Protection Agency [EPA]
National Institutes of Environmental Health Sciences [NIEHS]
National Toxicology Program [NTP]
U.S. Food and Drug Administration [FDA]
Progesterone receptor (PR), a nuclear hormone receptor, plays an important role in development, metabolic homeostasis and reproduction. […] Endocrine disrupting chemicals (EDCs) and their interactions with steroid hormone receptors like PR causes disruption of normal endocrine function. To identify the compounds that inhibit PR signaling, a PR-UAS-bla GripTite cell line i.e. PR-UAS-bla HEK293T (Invitrogen, Carlsbad, CA, USA) containing a beta-lactamase reporter gene under the control of an Upstream Activator Sequence (UAS) was used to screen Tox21 10K compound library.
Tox21 Assay Protocol Summary:
PR-UAS-bla HEK293T cells were dispensed at 3,000 cells/4 uL of assay medium containing 2% charcoal stripped FBS per well into black wall/clear-bottom 1536-well plates using a Multidrop Combi (ThermoFisher Scientific, Waltham, MA) dispenser. After the assay plates were incubated at a 37C and 5% CO2 for 6 hr, 23 nL of compounds dissolved in DMSO, positive controls or DMSO only was transferred to the assay plate by a Pintool station (Kalypsys, San Diego, CA), followed by addition of 1 uL (1nM as final concentration) of Promegestone (R5020) in assay medium using a BioRAPTR FRD (Flying Reagent Dispenser, Aurora Discovery, San Diego, CA). The plates were incubated at 37C and 5% CO2 for 16 hr. Then 1 uL of LiveBLAzer B/G FRET substrate was added using a FRD. After the plates were incubated at room temperature for 2 hours, fluorescence intensity was measured by an Envision plate reader (PerkinElmer, Shelton, CT).
On the % scale 0 is the no-effect control and ±100 the full control effect; potency means the concentration at half of the fitted maximal effect.

Chain of Progesterone receptor (Homo sapiens) (P06401 whole entry, looked up): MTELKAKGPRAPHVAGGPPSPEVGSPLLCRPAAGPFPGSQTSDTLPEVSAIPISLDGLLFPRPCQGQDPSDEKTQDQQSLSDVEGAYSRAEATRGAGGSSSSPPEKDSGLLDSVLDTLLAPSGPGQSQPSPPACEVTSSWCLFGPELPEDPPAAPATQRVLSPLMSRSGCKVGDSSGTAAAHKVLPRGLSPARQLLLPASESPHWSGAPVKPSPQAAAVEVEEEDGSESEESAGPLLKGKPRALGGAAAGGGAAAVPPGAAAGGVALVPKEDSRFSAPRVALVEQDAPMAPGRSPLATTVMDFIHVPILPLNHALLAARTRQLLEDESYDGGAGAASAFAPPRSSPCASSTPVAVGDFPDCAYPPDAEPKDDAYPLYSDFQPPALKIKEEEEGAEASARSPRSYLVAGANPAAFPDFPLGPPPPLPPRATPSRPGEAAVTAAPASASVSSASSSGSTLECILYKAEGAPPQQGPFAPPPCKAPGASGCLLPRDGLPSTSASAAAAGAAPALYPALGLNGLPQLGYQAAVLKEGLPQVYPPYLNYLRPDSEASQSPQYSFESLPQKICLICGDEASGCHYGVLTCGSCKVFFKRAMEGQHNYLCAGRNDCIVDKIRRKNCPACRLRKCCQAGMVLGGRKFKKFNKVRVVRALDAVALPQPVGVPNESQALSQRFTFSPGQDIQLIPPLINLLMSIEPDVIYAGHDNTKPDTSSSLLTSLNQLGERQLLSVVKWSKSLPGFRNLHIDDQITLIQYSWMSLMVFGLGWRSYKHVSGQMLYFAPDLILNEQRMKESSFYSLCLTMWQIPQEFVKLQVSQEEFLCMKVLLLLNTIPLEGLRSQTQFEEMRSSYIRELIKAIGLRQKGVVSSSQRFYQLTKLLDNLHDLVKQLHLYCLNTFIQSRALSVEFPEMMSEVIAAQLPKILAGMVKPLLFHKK

For CN1C(=S)CN=C(c2ccccc2)c2cc(Cl)ccc21, which Potency is on record?
Its Potency is 21.1 µM (active).

With O=S(=O)(O)C(F)(F)C(F)(F)C(F)(F)C(F)(F)C(F)(F)C(F)(F)F as the compound, how does the “activity change, negative = inhibition” value read?
Its value is 6.49% (inactive).

CC(C)CP(=S)(S)CC(C)C was tested. Which Potency did it give?
The Potency was 0.486 µM (active).

Which “activity change, negative = inhibition” value does the source give for C#CCN1C(=O)COc2cc(F)c(N3C(=O)C4=C(CCCC4)C3=O)cc21 here?
Its value is -0.395% (inactive).

With CS(=O)(=O)c1cc(C(F)(F)F)ccc1C(=O)c1cnoc1C1CC1 as the compound, how does the “activity change, negative = inhibition” value read?
The value was 5.83% (inactive).

Which “activity change, negative = inhibition” value does the source give for COc1cccc(C(=O)NN(C(=O)c2cc(C)cc(C)c2)C(C)(C)C)c1C here?
Its value is -15.5% (inactive).

With CCOC(=O)C1(c2ccccc2)CCN(CCc2ccc(N)cc2)CC1 as the compound, how does the “activity change, negative = inhibition” value read?
The value was 8.39% [at 42.5 µM] (inactive).

O=C1c2ccccc2C(=O)c2ccccc21 was tested. Which activity change, negative = inhibition did it give?
Its activity change, negative = inhibition is 12.9% [at 18.9 µM] (inactive).

Which “activity change, negative = inhibition” value does the source give for OCCSCSCCO here?
Its value is 13% (inactive).

For CCOP(=S)(OCC)Oc1nc(Cl)n(C(C)C)n1, which “activity change, negative = inhibition” value is on record?
The value was -9.51% (inactive).

With CCN(CC)C(=O)[C@@H]1C=C2c3cccc4[nH]cc(c34)C[C@H]2N(C)C1 as the compound, how does the “activity change, negative = inhibition” value read?
Its value is -13.8% [at 238 µM] (inactive).

For COc1cc(C[C@@H](C)N)c(OC)cc1C, which “activity change, negative = inhibition” value is on record?
The value was -8.47% (inactive).

How did the “activity change, negative = inhibition” value turn out when C=C(C)[C@@H]1CC=C(C=O)CC1 was run?
The value was 9.37% (inactive).

With Cc1nnc2n1-c1sc(CCC(=O)N3CCOCC3)cc1C(c1ccccc1Cl)=NC2 as the compound, how does the “activity change, negative = inhibition” value read?
Its value is 9.36% [at 42.5 µM] (inactive).

How did the “activity change, negative = inhibition” value turn out when CCC#N was run?
Its value is -5.36% (inactive).

Which “activity change, negative = inhibition” value does the source give for CCCCP(CCCC)CCCC here?
The value was 0.929% (inactive).

CCCCOP(=O)(O)OCCCC was tested. Which “activity change, negative = inhibition” value did it give?
The value was 11.2% (inactive).

With C[N+](C)=CCl as the compound, how does the “activity change, negative = inhibition” value read?
Its value is 6.78% (inactive).

Which “activity change, negative = inhibition” value does the source give for CCCCOC(=O)c1ccccc1N here?
Its value is -11% (inactive).

With OC(Cn1cncn1)(c1ccc(F)cc1)c1ccccc1F (stereo not given) as the compound, how does the “activity change, negative = inhibition” value read?
The value was -19.6% (inactive).

NC(=S)C(N)=S was tested. Which “activity change, negative = inhibition” value did it give?
The value was 6.98% (inactive).

Which “activity change, negative = inhibition” value does the source give for CCC(=O)c1ccccc1 here?
The value was 5.18% (inactive).

With CNCC(=O)c1ccc(O)c(O)c1 as the compound, how does the “activity change, negative = inhibition” value read?
The value was 5.18% [at 42.5 µM] (inactive).

For CCCCC(=O)Cl, which “activity change, negative = inhibition” value is on record?
Its value is -0.313% (inactive).

Cc1ccccc1CO[C@@H]1C[C@@]2(C(C)C)CC[C@]1(C)O2 was tested. Which “activity change, negative = inhibition” value did it give?
Its value is -28.8% (inactive).

For O=P(O)(Oc1ccccc1)Oc1ccccc1, which “activity change, negative = inhibition” value is on record?
The value was 6.9% (inactive).

With [Cl][Sn]([Cl])([Cl])[Cl] as the compound, how does the “activity change, negative = inhibition” value read?
Its value is 1.47% (inactive).

Which “activity change, negative = inhibition” value does the source give for N#CCBr here?
Its value is 8.28% (inactive).

With [As]#[In] as the compound, how does the “activity change, negative = inhibition” value read?
Its value is 8.7% (inactive).

How did the “activity change, negative = inhibition” value turn out when O=[N+]([O-])c1cccc2cccnc12 was run?
Its value is -11% (inactive).

For O=C1CN=C(c2ccccc2)c2cc([N+](=O)[O-])ccc2N1, which “activity change, negative = inhibition” value is on record?
The value was -21.7% [at 42.5 µM] (inactive).

CC(C(O)c1ccccc1)N(C)C/C=C/c1ccccc1 (stereo not given) was tested. Which “activity change, negative = inhibition” value did it give?
Its value is -10% [at 42.5 µM] (inactive).

For CC(Cl)(Cl)[N+](=O)[O-], which “activity change, negative = inhibition” value is on record?
Its value is -13.1% (inactive).

For C(CCOCC1CO1)COCC1CO1 (stereo not given), which “activity change, negative = inhibition” value is on record?
The value was 13.5% (inactive).

CC1=NNC(=O)N(/N=C/c2cccnc2)C1 was tested. Which “activity change, negative = inhibition” value did it give?
The value was 12% (inactive).

How did the “activity change, negative = inhibition” value turn out when CCCSC(=O)N(CCC)CCC was run?
The value was 3.65% (inactive).

For O=C(O)c1ccc2[nH]cc(CCCCN3CC=C(c4ccccc4)CC3)c2c1, which “activity change, negative = inhibition” value is on record?
Its value is 9.26% [at 42.5 µM] (inactive).

With CCC1(c2ccccc2)C(=O)N=C(O)NC1=O (stereo not given) as the compound, how does the “activity change, negative = inhibition” value read?
The value was -2.07% (inactive).

How did the Potency turn out when Nc1c(Br)cc([N+](=O)[O-])cc1[N+](=O)[O-] was run?
Its Potency is 27.6 µM (active).

For OCCBr, which “activity change, negative = inhibition” value is on record?
Its value is -1.2% (inactive).
